Assay results taken from PubChem BioAssay AID1159580 (chemical genetic matrix, 2015).
The campaign covered roughly 5,500 compounds. About 2,000 (36%) were called active. About 18% were inconclusive and are not listed. No stated cut-off is given here; in the data, active means normalized growth mostly below about 0.91 (no sharp cut-off); inconclusive means no clear call, values can overlap the other calls; inactive means mostly above about 0.92. The list shows a part of the results.

Experiment: chemical genetic growth profiling, strain panel (AID 1159580);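 further: tested at 20 µM; growth read once vehicle control cultures reached saturation at 30 °C; 1 = growth at the plate median or of vehicle wells; lower values mean less growth of the strain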
Conditions: S. cerevisiae deletion strains, growth OD
[1] = locus YHR030C, strain SLT2, hits give low values

Measured: normalized growth

CCN(CC)CCNC(C(=O)OCCC(C)C)c1ccccc1 (centres undefined)
inactive: [1] 0.984 | locus YHR079C, strain IRE1, hits give low values 0.986 | locus YJL095W, strain BCK1, hits give low values 0.979 | locus YJR066W, strain TOR1, hits give low values 0.913 | locus YLR113W, strain HOG1, hits give low values 1.03 | locus YNL183C, strain NPR1, hits give low values 0.916 | locus YOR231W, strain MKK1, hits give low values 0.978 | locus YPL256C, strain CLN2, hits give low values 0.964

COC(=O)c1cc([N+](=O)[O-])ccc1NC(C)=O
inactive: locus YAL013W, strain DEP1, hits give low values 0.986 | locus YBR229C, strain ROT2, hits give low values 1 | locus YCL061C, strain MRC1, hits give low values 0.997 | locus YDL101C, strain DUN1, hits give low values 1.01 | locus YDL134C, strain PPH21, hits give low values 1.01 | locus YDR150W, strain NUM1, hits give low values 0.989 | locus YEL061C, strain CIN8, hits give low values 0.989 | locus YGR078C, strain PAC10, hits give low values 1 | locus YGR229C, strain SMI1, hits give low values 1 | [1] 0.929 | locus YHR087W, strain rtc3, hits give low values 1.02 | locus YJL187C, strain SWE1, hits give low values 0.998 | locus YJR043C, strain POL32, hits give low values 0.994 | locus YJR075W, strain HOC1, hits give low values 1.03 | locus YKL190W, strain CNB1, hits give low values 0.995 | locus YLR039C, strain RIC1, hits give low values 1.05 | locus YLR058C, strain SHM2 (second series), hits give low values 0.996 | locus YLR085C, strain ARP6, hits give low values 0.977 | locus YLR262C, strain YPT6, hits give low values 1.03 | locus YML094W, strain GIM5, hits give low values 1.02 | locus YMR219W, strain ESC1, hits give low values 0.999 | locus YMR263W, strain SAP30, hits give low values 0.979 | locus YMR307W, strain GAS1, hits give low values 0.998 | locus YNL128W, strain TEP1, hits give low values 1.01 | locus YNL153C, strain GIM3, hits give low values 0.986 | locus YNL298W, strain CLA4 (second series), hits give low values 0.958 | locus YNL322C, strain KRE1, hits give low values 1.01 | locus YNR030W, strain Alg12, hits give low values 1 | locus YPL055C, strain LGE1, hits give low values 0.983 | locus YPL241C, strain CIN2, hits give low values 1.03 | locus YPR135W, strain CTF4, hits give low values 0.992
